HCMV antiviral: inhibitors of human cytomegalovirus; 410,000 compounds, 4.5% hits; activity change, negative = inhibition, % at 57.5 µM; HFF cells, HCMV-luciferase reporter, 72 h; stronger effect = lower value; in the data active = activity change below about -60%; inconclusive = no clear call, values can overlap the other calls; inactive = above about -39%
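HFF cells seeded 16 h at 37C, treated with compounds, infected with luciferase-reporter HCMV at MOI 1 PFU/cell; luciferase read at 72 h post infection, normalized to buffer-only and Salinomycin controls.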
FMDV antiviral: foot and mouth disease virus antiviral activity; FMDV antiviral cell-based qHTS; Potency, µM (doses to about 57.9 µM), inactives show top-dose activity change, negative = inhibition, usual class: inhibitors; 410,000 compounds, 1.2% hits; calls by dose curve; tested in HEK293T cells; also: read-out not given here; potency is read from the fitted curve at half-maximal effect; nearly all actives have a fitted effect of over 45% in size
VACV mCherry inh: inhibitors of vaccinia virus infection (mCherry reporter signal); Potency, µM (top dose mostly 36.5 µM), for the others: at the highest dose activity change, negative = inhibition, usual class: inhibitors; 310,000 compounds, 0.63% hits; Vaccinia virus mCherry reporter infection, fluorescence; calls by dose curve; tested in A549 cells; also: potency is read from the fitted curve at half-maximal effect; nearly all actives have a fitted effect of over 35% in size
Vaccinia Venus: inhibitors of vaccinia virus (Venus reporter). Vaccinia virus Venus reporter expression, fluorescence. Potency, µM (series often up to 36.5 µM), without a hit: at the top dose activity change, negative = inhibition, hits mostly inhibitors. 330,000 compounds, 0.46% hits. AID 720580; calls by dose curve; tested in A549 cells; also: potency is read from the fitted curve at half-maximal effect; nearly all actives have a fitted effect of over 30% in size
Giardia FBPA inh: blocks Giardia fructose-bisphosphate aldolase activity; A8B2U2; 290,000 compounds, 0.71% hits; purified Giardia FBPA; Potency, µM (top dose mostly 59.6 µM), for inactives: at the highest dose activity, negative = inhibition, most hits filed as inhibitors; also: potency is read from the fitted curve at half-maximal effect; nearly all actives have a fitted effect of over 55% in size
Target sequence (A8B2U2 whole entry, looked up): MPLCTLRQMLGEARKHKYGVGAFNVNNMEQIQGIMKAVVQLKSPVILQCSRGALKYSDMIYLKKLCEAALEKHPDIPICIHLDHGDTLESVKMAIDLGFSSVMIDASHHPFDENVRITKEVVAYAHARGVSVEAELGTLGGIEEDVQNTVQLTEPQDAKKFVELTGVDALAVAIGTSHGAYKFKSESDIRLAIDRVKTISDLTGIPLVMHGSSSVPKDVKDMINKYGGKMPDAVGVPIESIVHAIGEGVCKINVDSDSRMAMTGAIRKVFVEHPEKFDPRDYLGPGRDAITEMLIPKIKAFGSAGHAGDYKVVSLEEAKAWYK
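Giardia FBPA (40 nM reagent) was preincubated 10 min at RT with compound (up to 57.5 uM final), then substrate plus GAPDH/TPI/NAD/arsenate coupling system with diaphorase/resazurin was added; resorufin fluorescence (525/598 nm) was read after 20 min.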
HCV inh: inhibitors of hepatitis C virus infection; Huh7.5.1 HCVcc-Cre infection, luciferase reporter, 44 h; Potency, µM (series often up to 41.8 µM), for the others: top-dose activity change, negative = inhibition, most hits filed as inhibitors; 340,000 compounds, 3.4% hits; also: potency is read from the fitted curve at half-maximal effect
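Cells (1,000/well) were plated 4 h before compound, then infected with HCVcc-Cre virus (~0.5 moi). After 44 h further culture, infection was read as luciferase luminescence following a 15 min substrate incubation at room temperature.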
An asterisk follows results filed as active; ! = not active in a repeat. Shown are actives, neighbours in structure and some others; about 7.5% of the full set was active somewhere. Unless noted, calls follow the shape of the dose curve; as a rule, active = well fitted curve in the direction sought with a large enough effect; inconclusive = small, poorly fitted or top-dose-only effect, or another doubt; inactive = no such curve, though single readings can be large; an effect the other way counts as inactive or inconclusive. % is scaled to controls: 0 for no effect and ±100 for the full control effect.

Screening CCc1c(C)c2ccc(O)c(CN3CCCC3)c2oc1=O returned HCMV antiviral 35, FMDV antiviral -3%, VACV mCherry inh -10%, Vaccinia Venus -16%, Giardia FBPA inh 7% and HCV inh -1%.
Screening CCCCCCCCn1c2c(c(=N)c3ccccc31)CCC2 returned HCMV antiviral -97*, FMDV antiviral 2.5µM*, VACV mCherry inh inconclusive, Vaccinia Venus inconclusive, Giardia FBPA inh -4% and HCV inh 2.8µM*.
For Cc1cccc(C)c1-n1ncc(C(=O)NCCCN2CCC(C)CC2)c1C1CCN(C(=O)OC(C)(C)C)CC1 the results were HCMV antiviral 6, FMDV antiviral -27%, VACV mCherry inh -16% and Vaccinia Venus -17%.
Screening Cc1cccc2[nH]c3c(N4CC=C(c5ccc(F)cc5)CC4)ncnc3c12 returned HCMV antiviral inconclusive, FMDV antiviral 40µM*, VACV mCherry inh inconclusive, Vaccinia Venus inconclusive, Giardia FBPA inh -11% and HCV inh 13µM*.
For O=C(/C=C/c1c[nH]c2ccccc12)c1ccccc1 the results were HCMV antiviral 116, FMDV antiviral 51%, VACV mCherry inh inconclusive, Vaccinia Venus inconclusive, Giardia FBPA inh -12% and HCV inh inconclusive.
Screening Cn1c(=N)n(CC(=O)c2ccc(Br)cc2)c2ccccc21 returned HCMV antiviral 27, FMDV antiviral -9%, VACV mCherry inh inactive, Vaccinia Venus -25% and HCV inh 6.3µM*.
For Cc1ccc(Cn2c(C)c3cnn(CC(=O)N4CCN(c5cc(C)ccc5C)CC4)c(=O)c3c2C)cc1 the results were HCMV antiviral inconclusive, FMDV antiviral inconclusive, VACV mCherry inh -22% and Vaccinia Venus -29%.
For O=c1c2ccccc2sn1-c1ccc(Cl)c(S(=O)(=O)N2CCOCC2)c1 the results were VACV mCherry inh -28% and Vaccinia Venus -20%.
CN1c2ccccc2C(C)(C)[C@]12C=Cc1cc(O)ccc1O2 was read as HCMV antiviral inconclusive, FMDV antiviral inconclusive, Vaccinia Venus 65%, Giardia FBPA inh -23% and HCV inh 13µM*.
Screening O=S(=O)(Nc1cccc2cccnc12)c1ccccc1O returned Giardia FBPA inh 20µM*.
For CCCOc1ccc(C(=O)Nc2cccc(NC(=O)c3ccc(Cl)cc3Cl)c2)cc1 the results were HCMV antiviral -91*, FMDV antiviral -10%, VACV mCherry inh inconclusive and Vaccinia Venus inconclusive.
`COc1cc(NC(=O)c2cccc3c(-c4cccnc4)coc23)cc(OC)c1OC` gave HCMV antiviral -39, FMDV antiviral 13µM*, VACV mCherry inh inconclusive and Vaccinia Venus inconclusive.
COc1cc(C(=O)N2CCN(S(=O)(=O)c3ccc(C)cc3C)CC2)ccc1OCC(=O)N1CCOCC1 was read as HCMV antiviral -19, FMDV antiviral -14% and HCV inh 16%.
`CCCCn1c2c(c(=N)c3ccccc31)CCC2` gave HCMV antiviral -36, FMDV antiviral -29%, VACV mCherry inh inactive, Vaccinia Venus -27%, Giardia FBPA inh -1% and HCV inh -17%.
O=C(CSc1nc(-c2ccc(F)cc2)cc(C(F)(F)F)n1)NCc1ccccc1 was read as HCMV antiviral -25, FMDV antiviral -23%, VACV mCherry inh inconclusive and Vaccinia Venus -17%.
`CCc1cc2c(=O)c(-c3ccc4c(c3)OCCO4)coc2cc1OC(=O)c1ccco1` gave HCMV antiviral -34, FMDV antiviral 19%, Giardia FBPA inh 1% and HCV inh 10µM*!.
Screening Cc1cccc2cc(COC(=O)c3ccccc3)c(=O)[nH]c12 returned HCMV antiviral -18, FMDV antiviral -14%, Vaccinia Venus -11%, Giardia FBPA inh 0% and HCV inh 16%.
O=C1c2ccccc2C(=O)N1CCCCN(C(=O)c1ccc(Cl)s1)c1ccc(Cl)cc1 was read as HCMV antiviral -24, FMDV antiviral inconclusive, VACV mCherry inh -5%, Vaccinia Venus -5%, Giardia FBPA inh 1% and HCV inh inconclusive.
`O=C(NCc1ccccc1)Nc1cccn(Cc2ccccc2Cl)c1=O` gave HCMV antiviral inconclusive, FMDV antiviral inconclusive, Giardia FBPA inh inconclusive and HCV inh 13µM*.
Screening Cc1ccc(S(=O)(=O)/N=C2\C=C(NS(=O)(=O)c3ccccc3)C(=O)c3ccccc32)cc1 returned HCMV antiviral 0, FMDV antiviral 20%, VACV mCherry inh inconclusive, Vaccinia Venus 32% and HCV inh -11%.
Screening CCNC(=S)N/N=C/c1ccc(C#N)cc1 returned HCMV antiviral -62*, FMDV antiviral -10%, VACV mCherry inh inconclusive, Vaccinia Venus -19%, Giardia FBPA inh -9% and HCV inh inconclusive.
Screening COc1cccc(Cn2c(=O)n(-c3ccccc3C)c(=O)c3c2c2cc(C)ccc2n3C)c1 returned HCMV antiviral -68*, FMDV antiviral -24%, VACV mCherry inh -21% and Vaccinia Venus -8%.
`COc1ccccc1N1C(=O)C2CCC(c3ccccc3)CC2C1=O` (stereo not drawn) gave HCMV antiviral -18, FMDV antiviral 22µM*, VACV mCherry inh -2%, Vaccinia Venus -14%, Giardia FBPA inh 2% and HCV inh 4%.
For Cc1cc(C)c2c(ccc3cccc[n+]32)c1 the results were HCMV antiviral inconclusive, FMDV antiviral inconclusive, VACV mCherry inh -2%, Vaccinia Venus -16% and HCV inh 1µM*.
For COc1ccc(C2c3ccc4ccccc4c3Oc3ncn(CCCN(C)C)c(=N)c32)cc1 (stereo not drawn) the results were HCMV antiviral -64*, FMDV antiviral 1%, VACV mCherry inh inconclusive, Vaccinia Venus inconclusive, Giardia FBPA inh 0% and HCV inh inconclusive.
C=CCn1c(SCC(=O)Nc2ccc(Br)cc2)nc(O)c(CC)c1=O was read as HCMV antiviral 0, FMDV antiviral 1%, VACV mCherry inh inactive, Vaccinia Venus -20%, Giardia FBPA inh 13% and HCV inh 8%.

Screening data from PubChem BioAssay.
